# From the supplement of paper PMC11417369
# ± gives the standard deviation of the averaged measurements. In all, about 25,000 sequences were measured (“ln(normalized median fluorescence intensity)”: median about 10, highest 2% from about 12 on). The sample holds the highest values, similar sequences and a random draw of the others, so the mix is not that of the screen.
# System: PfAP2-G AP2 domain (GST-tagged)
# Test: gcPBM binding intensity (ln(normalized median fluorescence intensity)); higher = stronger DNA binding
# Method in brief: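 Binding intensity is defined as the maximum Masliner-normalised natural-log median intensity across replicate spots for either probe orientation. It was measured on an Agilent 4 × 180k array of primer-extended double-stranded 36-bp intergenic genomic probes and negative controls, to which GST-tagged P. falciparum DNA-binding domains made in E. coli were applied for 1 h in 1× PBS with 1% milk, 0.2 mg/ml BSA, 0.5% salmon testes DNA and 0.03% Triton X-100. Detection was by Alexa488 anti-GST antibody and scanning at 488 nm.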
row,Sequence,gcPBM binding intensity (ln)
1,TTATATATTAATAGTAGTACTATATTGAATCACCCC [XGTACX_site2868],11.3 ± 0.85
2,TATGTATATATATAAAGTACGCAAATTTATAATAAG [XGTACX_site8744],11.5 ± 0.98
3,ACTATTATTAAAAATTGTACTTTCTATAAATTTTTT [XGTACX_site7825],11.1 ± 0.62
4,AAAAAACACCCATACACACACACACCGATATATATA [CACACA_site5808],10.1 ± 0.18
5,TATAAATAGAGGAAGCGTACATATATATATATATAT [XGTACX_site4993],11.3 ± 1
6,TTTTTTTTAAAACTATGTACGTAAAAATTGTAGTTT [XGTACX_site2302],11.7 ± 0.91
7,TATATAAACATCGGTAGTACACACATTCATGTATTT [XGTACX_site6443],11.5 ± 0.71
8,TTTTTTTTATTAAAAAGTACTAAACAAATTATATAT [XGTACX_site121],11.1 ± 0.73
9,ATATAAAAAAATTGCACACATAAATATATACATATA [CACACA_site1218],10.12 ± 0.064
10,ATAAATACACACAAGTGTACATACTTCTATAAATAT [XGTACX_site1845],11.3 ± 0.96
11,TAAACACATTATATATGTACATAATAAAAAAAAAAA [XGTACX_site7907],11.2 ± 0.83
12,TAATATAATAGAAGTGTACACACATATTTATGGGTG [CACACA_site9023],11.6 ± 0.93
13,TTTATTTATTACTAAAGTACTAAATCATATTATTAT [XGTACX_site2574],10.6 ± 0.54
14,TTTTGGATCATTTGTTGTACATATGCAAAAAAAAAA [XGTACX_site3157],11.3 ± 0.91
15,CATAAAAATGGATACACACACATAATATATATATAT [CACACA_site3619],10.2 ± 0.3
16,AATTATTAAATATGTACACACGTACATTTTATAAAT [CACACA_site5341],11.6 ± 1
17,TCATTTATTTTTCTTTGTACACAAAAGTTTTTATGT [XGTACX_site690],11.4 ± 0.9
18,ATTATTTATTATTTCTGTACGTATAAAAATAACATT [XGTACX_site1671],11.7 ± 1.1
19,TATATATTATACACGTGTACACATTATAACAATATA [XGTACX_site7799],11.7 ± 0.77
20,ATAGTCTTAATGACTACACACCTAACTATGCATGCA [CACACA_site5084],9.88
21,AAATATATATTCATGTGTACACACAAAAAAAAATAA [XGTACX_site4552],11.6 ± 0.84
22,AAAAAAAAAAAAAAAAAAAAAAAAAAAAATAAAAAA [CACACA_negctrl_site59],11 ± 0.47
23,AAAATTATATATTATAGTACATAAAATTTTGATATA [XGTACX_site994],10.9 ± 0.56

row,Sequence,gcPBM binding intensity (ln)
1,AAAACAAATGAGTACACACACATAAAAGTTGAAAAT [CACACA_site6238],11.8 ± 1.3
2,CATATTAGGACAAAGTGTACATATATATATATATAT [XGTACX_site1172],11.4 ± 0.86
3,AAGTATAAATAAAGGCGTACACATGTAAATTATATT [XGTACX_site126],11.7 ± 1.1
4,GGTGCACCCATATACACACACAAATACAATGATAAA [CACACA_site1132],10.6 ± 0.76
5,GACAAAATGATAGGGACACACAATATCAATGTTTAA [CACACA_site765],10.7 ± 0.51
6,TTCCCCCCCAGACACACACACACATACATACCACAT [CACACA_site2305],11.8 ± 0.84
7,TGAAATAAAATTTGTACACACATATATATATATATA [CACACA_site586],11.1 ± 0.81
8,TATTTGTGCCAAAAATGAAAAAGTTTGTATAAAACC [CACACA_negctrl_site1406],10.1 ± 0.17
9,TATATATATATGTGTACACAAAAAATATTATATTAT [CACACA_site5505],11.9 ± 0.93
10,ATAATTATATATTTATGTACGCATAAATATTTATAT [XGTACX_site5765],11.5 ± 1.2
11,AAATAATTAAAAAAAAGTACACATGTGACTACATAT [XGTACX_site8767],11.4 ± 0.71
12,TTTTCATTTTTTTTTTTTTTTTTTTTTCTTTTTTTT [CACACA_negctrl_site1312],9.52 ± 0.099
13,AATTATAATAATAATAGTACATAAGTATATAAATAA [XGTACX_site2400],11 ± 0.62
14,ATTTTAAATATTTGTGGTACCCCTTTTTTGTAACAA [XGTACX_site5590],11.8 ± 1.1
15,TCTTTTAAACAGTACACACACACATATATATATATA [CACACA_site924],11.2 ± 0.69
16,GTATGTATGTATATATGTACACATTATTATTTAATG [XGTACX_site5802],11.6 ± 1
17,TAATTGTACGCCAATACACACAGAATTAGAATGTAG [CACACA_site102],11.8 ± 1.3
18,AAAAAAGATATATAAACACACATATTTATATACACA [CACACA_site6866],9.66 ± 0.16
19,CGCATGCAATGTTAATGTACATATATATATATATGT [XGTACX_site3316],11.7 ± 0.64
20,AAGAAATAAAAAGAATGTACACAATATGTATTATAA [XGTACX_site4733],11.5 ± 0.69
21,TAAAATAAAAATTAAAGTACATATGTATATATATAT [XGTACX_site3984],11.1 ± 0.88
22,GAAAACAAAATGGTAACACACAAATGTAAATAGTAT [CACACA_site2113],10.14 ± 0.064
23,TATATATTATTTAAAACACACAAAAAAAAAAATTAT [CACACA_site89],9.895 ± 0.021

row,Sequence,gcPBM binding intensity (ln)
1,TATACACATATATACACACACATATATAAATAAATA [CACACA_site7579],10 ± 0.23
2,ATAACAAAATAAAACACACACACAAATGTACAGATA [CACACA_site5358],11.1 ± 0.72
3,ATAGTTATTTTATAGCGTACACAATAAATATATAAA [XGTACX_site4445],11.7 ± 1.1
4,ATTTTTTTTTTTTTTTTTTATATGCTCTCCATGAGA [CACACA_negctrl_site1225],9.7 ± 0.2
5,ATATAAATATGACACACACACAAAAAAAATAAAGAC [CACACA_site6208],10.3 ± 0.2
6,TATTCATATTCCAAGTGTACACATAAATCCCTAATA [XGTACX_site4131],11.5 ± 0.9
7,ATTTTTTTTGCTAAGTGTACACAAATGTTTATTAAT [XGTACX_site7440],11.7 ± 0.81
8,ATATAAAACAACGGGTGTACAAAAAAATAAATAATA [XGTACX_site4094],11.3 ± 0.76
9,CAACACTTATTGAAACGTACGCATATAGTTTCTTTT [XGTACX_site8960],11 ± 0.55
10,TAAATAATATAATTATGTACGTATTTCTTTATTTTA [XGTACX_site8410],11.4 ± 0.83
11,TTTTTCATTTAGCTTTTACACACTATATATTATTGA [CACACA_site7888],9.905 ± 0.064
12,ATACACACTTAAAAAAGTACTTAACTACATGAATTG [XGTACX_site1203],11.1 ± 0.59
13,TATATATATATATTATGTACTCATTTATTATCTTTT [XGTACX_site8051],11.4 ± 1.1
14,CAACATTTGATAAACACACAGAAGTATAAATATATA [CACACA_site2365],10.24 ± 0.035
15,TAAAATTTTTTATTCACACAAATATAGTTATATATA [CACACA_site5348],9.81 ± 0.16
16,CTTAAAATGATAATATGTACACATAAATAATATATA [XGTACX_site8330],11.5 ± 0.76
17,ACATATATTTCAAAGTGTACGCACAATTTTTTTTAC [XGTACX_site6166],11.7 ± 1
18,TTACTTAAGAAACACACACACAAAAAAAAAAAAAAA [CACACA_site946],9.91 ± 0.54
19,ATATATATATAAAGGAGTACATACATTAAAAAAAAA [XGTACX_site1095],11.7 ± 1
20,TTATAATTAAGATATAATCAATAATAACAAATGAAC [CACACA_negctrl_site1690],9.84 ± 0.014
21,ATTATAACACCTCCCCCCCTTTTTTTATGAAGACCA [CACACA_negctrl_site1043],11.8 ± 0.86
22,TATTTTTTTTTTTAATGTACAAACAAATTATGTTGG [XGTACX_site2873],10.8 ± 0.57
23,AAATGGAAAAGGTGTACACAAAAAAAAGGGAAAAGC [CACACA_site5331],11.7 ± 1.2

row,Sequence,gcPBM binding intensity (ln)
1,GTATATTAATAAACATGTACACAATTTATTTATATT [XGTACX_site1012],11.5 ± 0.98
2,AAGATATGTACTAATACACACACATATATATATATA [CACACA_site8249],11.2 ± 0.79
3,AATAAATATATTAAAAGTACACAAATATTATTTAAT [XGTACX_site2482],11.4 ± 0.76
4,TATATATTCCTCCATAGTACAATAATAAAGATAAAA [XGTACX_site5785],10.6 ± 0.35
5,AATTATTTTAGAAACACACAAATTAGAAAAAACATA [CACACA_site7673],10.2 ± 0.24
6,TAAAAAAAAATAAAAAGTACATATATATATATATAT [XGTACX_site1155],11.1 ± 0.86
7,ATTTTTTAAAATATTTGTACATATATAATGCATATA [XGTACX_site7026],11 ± 0.64
8,AAATTATTATATATATGTACGTATAATGTATTTTGT [XGTACX_site2903],11.5 ± 1.1
9,ATATATTTATATTTGTGTACATATTTATTATATTTA [XGTACX_site404],11.5 ± 0.67
10,TATAAGAATAAAAAGGGTACATAAAATAATAATATA [XGTACX_site2355],11.3 ± 0.73
11,GTTTGTATAGGTTCATGTACAAAAAAAAAAAAAAAA [XGTACX_site537],11 ± 0.83
12,CATCCACAAATATGTACACACATATATAAATATGTA [CACACA_site7407],11.4 ± 0.93
13,TATGTGCATATAAACTCACACATTGTATATTACATG [CACACA_site6106],10.14 ± 0.035
14,TATACACATATATAAACACACAAAAAAAAAAAAAAA [CACACA_site7041],9.78 ± 0.53
15,AATTTATGTTTTAAAAGTACTTTTCTAATTTATAAA [XGTACX_site1593],11.1 ± 0.72
16,ATATAAAATAAATAAGTGCAGATAAATTTATGTGAC [GTGCAC_site9504],10.25 ± 0.057
17,GAAAACAAATATGTAGCACACATTCACATAATATAT [CACACA_site8731],9.97 ± 0.014
18,ATTCTGAATGTTATGCGTACATATTAATCCTATTTA [XGTACX_site1216],11.5 ± 0.93
19,ATGAATATATATATTTGTACATATGTATATATATAT [XGTACX_site7527],10.9 ± 0.54
20,ACAAGATGATGGAAATGTACATAAAAAGAATCATAT [XGTACX_site8682],11.2 ± 0.63
